{
  "source": "PubChem BioAssay AID1159580",
  "about": "(chemical genetic matrix, 2015)",
  "assay": "chemical genetic growth profiling, strain panel (AID 1159580);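 further: tested at 20 µM; growth read once vehicle control cultures reached saturation at 30 °C; 1 = growth at the plate median or of vehicle wells; lower values mean less growth of the strain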",
  "details": "growth OD",
  "key": {"[1]": {"details": "S. cerevisiae deletion strains, locus YAL013W, strain DEP1, hits give low values"}, "[2]": {"details": "S. cerevisiae deletion strains, locus YBR229C, strain ROT2, hits give low values"}, "[3]": {"details": "S. cerevisiae deletion strains, locus YDL101C, strain DUN1, hits give low values"}, "[4]": {"details": "S. cerevisiae deletion strains, locus YDL134C, strain PPH21, hits give low values"}, "[5]": {"details": "S. cerevisiae deletion strains, locus YDR150W, strain NUM1, hits give low values"}, "[6]": {"details": "S. cerevisiae deletion strains, locus YEL061C, strain CIN8, hits give low values"}, "[7]": {"details": "S. cerevisiae deletion strains, locus YGR078C, strain PAC10, hits give low values"}, "[8]": {"details": "S. cerevisiae deletion strains, locus YHR030C, strain SLT2, hits give low values"}, "[9]": {"details": "S. cerevisiae deletion strains, locus YHR087W, strain rtc3, hits give low values"}, "[10]": {"details": "S. cerevisiae deletion strains, locus YJR043C, strain POL32, hits give low values"}, "[11]": {"details": "S. cerevisiae deletion strains, locus YJR075W, strain HOC1, hits give low values"}, "[12]": {"details": "S. cerevisiae deletion strains, locus YLR039C, strain RIC1, hits give low values"}, "[13]": {"details": "S. cerevisiae deletion strains, locus YLR058C, strain SHM2 (second series), hits give low values"}, "[14]": {"details": "S. cerevisiae deletion strains, locus YLR085C, strain ARP6, hits give low values"}, "[15]": {"details": "S. cerevisiae deletion strains, locus YLR262C, strain YPT6, hits give low values"}, "[16]": {"details": "S. cerevisiae deletion strains, locus YML094W, strain GIM5, hits give low values"}, "[17]": {"details": "S. cerevisiae deletion strains, locus YMR219W, strain ESC1, hits give low values"}, "[18]": {"details": "S. cerevisiae deletion strains, locus YMR263W, strain SAP30, hits give low values"}, "[19]": {"details": "S. cerevisiae deletion strains, locus YNL128W, strain TEP1, hits give low values"}, "[20]": {"details": "S. cerevisiae deletion strains, locus YNL153C, strain GIM3, hits give low values"}, "[21]": {"details": "S. cerevisiae deletion strains, locus YNL298W, strain CLA4 (second series), hits give low values"}, "[22]": {"details": "S. cerevisiae deletion strains, locus YNL322C, strain KRE1, hits give low values"}, "[23]": {"details": "S. cerevisiae deletion strains, locus YNR030W, strain Alg12, hits give low values"}, "[24]": {"details": "S. cerevisiae deletion strains, locus YPL055C, strain LGE1, hits give low values"}, "[25]": {"details": "S. cerevisiae deletion strains, locus YPL241C, strain CIN2, hits give low values"}, "[26]": {"details": "S. cerevisiae deletion strains, locus YPR135W, strain CTF4, hits give low values"}},
  "note": "Among all 5,500 compounds or so, about 2,000 (36%) were called active. Not shown: some 18% with an inconclusive outcome. This is one part of the list. A number with no mark means an inactive call. No stated cut-off is given here; in the data, active means normalized growth mostly below about 0.91 (no sharp cut-off); inconclusive means no clear call, values can overlap the other calls; inactive means mostly above about 0.92.",
  "data": [
    {"compound": "COc1ccc(/C=N\\NC(=O)CC#N)cc1OC", "values": [
      {"measurement": "normalized growth", "setting": "[1]", "value": 1},
      {"measurement": "normalized growth", "setting": "[2]", "value": 1},
      {"measurement": "normalized growth", "setting": "[3]", "value": 1.04},
      {"measurement": "normalized growth", "setting": "[4]", "value": 0.999},
      {"measurement": "normalized growth", "setting": "[5]", "value": 1.04},
      {"measurement": "normalized growth", "setting": "[6]", "value": 0.985},
      {"measurement": "normalized growth", "setting": "[7]", "value": 0.998},
      {"measurement": "normalized growth", "setting": "S. cerevisiae deletion strains, locus YGR229C, strain SMI1, hits give low values", "value": 1},
      {"measurement": "normalized growth", "setting": "[8]", "value": 1.05},
      {"measurement": "normalized growth", "setting": "[9]", "value": 0.996},
      {"measurement": "normalized growth", "setting": "[10]", "value": 1.01},
      {"measurement": "normalized growth", "setting": "[11]", "value": 1.01},
      {"measurement": "normalized growth", "setting": "S. cerevisiae deletion strains, locus YKL190W, strain CNB1, hits give low values", "value": 1},
      {"measurement": "normalized growth", "setting": "[12]", "value": 1},
      {"measurement": "normalized growth", "setting": "[13]", "value": 1.04},
      {"measurement": "normalized growth", "setting": "[14]", "value": 0.957},
      {"measurement": "normalized growth", "setting": "[15]", "value": 1.01},
      {"measurement": "normalized growth", "setting": "[16]", "value": 0.998},
      {"measurement": "normalized growth", "setting": "[17]", "value": 0.997},
      {"measurement": "normalized growth", "setting": "[18]", "value": 1.04},
      {"measurement": "normalized growth", "setting": "[19]", "value": 1.01},
      {"measurement": "normalized growth", "setting": "[20]", "value": 1.03},
      {"measurement": "normalized growth", "setting": "[21]", "value": 1.02},
      {"measurement": "normalized growth", "setting": "[22]", "value": 1},
      {"measurement": "normalized growth", "setting": "[23]", "value": 0.998},
      {"measurement": "normalized growth", "setting": "[24]", "value": 1.15},
      {"measurement": "normalized growth", "setting": "[25]", "value": 1.01},
      {"measurement": "normalized growth", "setting": "[26]", "value": 1.29}
    ]},
    {"compound": "O=C(NC(=S)Nc1ccc(Cl)cc1)c1ccc([N+](=O)[O-])o1", "values": [
      {"measurement": "normalized growth", "setting": "[1]", "value": 0.958},
      {"measurement": "normalized growth", "setting": "[2]", "value": 0.975},
      {"measurement": "normalized growth", "setting": "[3]", "value": 1.03},
      {"measurement": "normalized growth", "setting": "[4]", "value": 0.999},
      {"measurement": "normalized growth", "setting": "[5]", "value": 0.964},
      {"measurement": "normalized growth", "setting": "[6]", "value": 0.98},
      {"measurement": "normalized growth", "setting": "[7]", "value": 0.963},
      {"measurement": "normalized growth", "setting": "[8]", "value": 0.714},
      {"measurement": "normalized growth", "setting": "[9]", "value": 0.955},
      {"measurement": "normalized growth", "setting": "[10]", "value": 0.985},
      {"measurement": "normalized growth", "setting": "[11]", "value": 0.984},
      {"measurement": "normalized growth", "setting": "[12]", "value": 0.899},
      {"measurement": "normalized growth", "setting": "[13]", "value": 0.984},
      {"measurement": "normalized growth", "setting": "[14]", "value": 0.892},
      {"measurement": "normalized growth", "setting": "[15]", "value": 0.917},
      {"measurement": "normalized growth", "setting": "[16]", "value": 0.945},
      {"measurement": "normalized growth", "setting": "[17]", "value": 0.978},
      {"measurement": "normalized growth", "setting": "[18]", "value": 0.985},
      {"measurement": "normalized growth", "setting": "[19]", "value": 0.979},
      {"measurement": "normalized growth", "setting": "[20]", "value": 0.999},
      {"measurement": "normalized growth", "setting": "[21]", "value": 0.912},
      {"measurement": "normalized growth", "setting": "[22]", "value": 0.96},
      {"measurement": "normalized growth", "setting": "[23]", "value": 0.956},
      {"measurement": "normalized growth", "setting": "S. cerevisiae deletion strains, locus YOL006C, strain TOP1, hits give low values", "value": 0.999},
      {"measurement": "normalized growth", "setting": "[24]", "value": 0.937},
      {"measurement": "normalized growth", "setting": "[25]", "value": 1.08},
      {"measurement": "normalized growth", "setting": "[26]", "value": "0.577 (active)"},
      {"measurement": "normalized growth", "setting": "S. cerevisiae strains, strain wild type, hits give low values", "value": 0.981}
    ]}
  ]
}
